# Records with an inconclusive call do not appear. Values without a mark were called inactive. Activity calls are given as the source filed them. The call rests on the fitted dose curve; in most records, active means well fitted curve in the direction sought with a large enough effect; inconclusive means small, poorly fitted or top-dose-only effect, or another doubt; inactive means no such curve, though single readings can be large; an effect the other way counts as inactive or inconclusive.
# Key:
# [1] = Quantitative High-Throughput drug screen in 47 multiple myeloma cell lines against the NCATS MIPE library collection: KMS26_JCRB cell viability assay (AID 1918975); settings: KMS26 myeloma cells viability, CellTiter-Glo ATP, 48 h; series mostly up to 45.8 µM; further: nearly all actives have a fitted effect of over 45% in size
# Outline: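 Myeloma cells (500 per well) were exposed to MIPE 4.0 compounds by pin transfer and incubated 48 hours at 37C, 5% CO2. Viability was read as ATP by CellTiter-Glo luminescence, normalised to DMSO (100%) and media-only (0%) wells.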
# [2] = Quantitative High-Throughput drug screen in 47 multiple myeloma cell lines against the NCATS MIPE library collection: MOLP8_DSMZ cell viability assay (AID 1918977); settings: MOLP8 myeloma viability, CellTiter-Glo ATP luminescence, 48 h; series mostly up to 45.8 µM; further: nearly all actives have a fitted effect of over 45% in size
# Outline: (§1)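 MIPE 4.0 approved/investigational drugs; 500 cells/well; 48 h 37 °C humidified 5% CO2; CTG luminescence readout; DMSO = 100%, media = 0% viability.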
# [3] = Quantitative High-Throughput drug screen in 47 multiple myeloma cell lines against the NCATS MIPE library collection: OCIMY1_PLB cell viability assay (AID 1918979); settings: OCI-MY1 myeloma viability, CellTiter-Glo ATP, 48 h; series mostly up to 45.8 µM; further: nearly all actives have a fitted effect of over 35% in size
# Outline: as §1
# [4] = Quantitative High-Throughput drug screen in 47 multiple myeloma cell lines against the NCATS MIPE library collection: MM1S_ATCC cell viability assay (AID 1918980); settings: MM1S myeloma viability, CellTiter-Glo ATP luminescence, 48 h; series mostly up to 45.8 µM; further: nearly all actives have a fitted effect of over 45% in size
# Outline: as §1
# [5] = Quantitative High-Throughput drug screen in 47 multiple myeloma cell lines against the NCATS MIPE library collection: MM1R_ATCC cell viability assay (AID 1918981); settings: MM1R multiple myeloma cells, CellTiter-Glo viability, 48 h; series mostly up to 45.8 µM; further: nearly all actives have a fitted effect of over 35% in size
# Outline: as §1
# [6] = Quantitative High-Throughput drug screen in 47 multiple myeloma cell lines against the NCATS MIPE library collection: L363_DSMZ cell viability assay (AID 1918984); settings: L363 myeloma viability, CellTiter-Glo ATP luminescence, 48 h; series mostly up to 45.8 µM; further: nearly all actives have a fitted effect of over 40% in size
# Outline: as §1
# [7] = Quantitative High-Throughput drug screen in 47 multiple myeloma cell lines against the NCATS MIPE library collection: OPM1_PLB cell viability assay (AID 1918989); settings: CellTiter-Glo, 48 h; series mostly up to 45.8 µM; further: nearly all actives have a fitted effect of over 40% in size
# Outline: as §1
# [8] = Quantitative High-Throughput drug screen in 47 multiple myeloma cell lines against the NCATS MIPE library collection: VP6_DJ cell viability assay (AID 1919867); settings: ATP luminescence, 48 h; series mostly up to 45.8 µM; further: nearly all actives have a fitted effect of over 40% in size
# Outline: as §1
# [9] = Quantitative High-Throughput drug screen in 47 multiple myeloma cell lines against the NCATS MIPE library collection: LP1_DSMZ cell viability assay (AID 1918982); settings: LP1 myeloma viability, CellTiter-Glo ATP luminescence, 48 h; series mostly up to 45.8 µM; further: nearly all actives have a fitted effect of over 35% in size
# Outline: as §1
# [10] = Quantitative High-Throughput drug screen in 47 multiple myeloma cell lines against the NCATS MIPE library collection: KMS28PE_JCRB cell viability assay (AID 1918983); settings: KMS28PE multiple myeloma viability, CellTiter-Glo ATP, 48 h; series mostly up to 45.8 µM; further: nearly all actives have a fitted effect of over 35% in size
# Outline: as §1
# [11] = Quantitative High-Throughput drug screen in 47 multiple myeloma cell lines against the NCATS MIPE library collection: SKMM1_PLB cell viability assay (AID 1919863); settings: SKMM1 myeloma viability, CellTiter-Glo ATP, 48 h; viability: active compounds read low; further: nearly all actives have a fitted effect of over 35% in size
# Outline: as §1
# [12] = Quantitative High-Throughput drug screen in 47 multiple myeloma cell lines against the NCATS MIPE library collection: XG1_PLB cell viability assay (AID 1919866); settings: CellTiter-Glo ATP, 48 h; series mostly up to 45.8 µM; further: nearly all actives have a fitted effect of over 35% in size
# Outline: as §1
# [13] = Quantitative High-Throughput drug screen in 47 multiple myeloma cell lines against the NCATS MIPE library collection: KMS34_JCRB cell viability assay (AID 1918985); settings: KMS34 myeloma viability, CellTiter-Glo ATP luminescence, 48 h; series mostly up to 45.8 µM; further: nearly all actives have a fitted effect of over 40% in size
# Outline: as §1
# [14] = Quantitative High-Throughput drug screen in 47 multiple myeloma cell lines against the NCATS MIPE library collection: OCIMY5_PLB cell viability assay (AID 1918988); settings: OCI-MY5 myeloma viability, ATP luminescence, 48 h; series mostly up to 45.8 µM; further: nearly all actives have a fitted effect of over 65% in size
# Outline: as §1
# [15] = Quantitative High-Throughput drug screen in 47 multiple myeloma cell lines against the NCATS MIPE library collection: XG6_PLB cell viability assay (AID 1919865); settings: XG6 myeloma viability, CellTiter-Glo ATP luminescence, 48 h; series mostly up to 45.8 µM; further: nearly all actives have a fitted effect of over 40% in size
# Outline: as §1
# [16] = Quantitative High-Throughput drug screen in 47 multiple myeloma cell lines against the NCATS MIPE library collection: NCIH929_DSMZ cell viability assay (AID 1918978); settings: NCI-H929 myeloma viability, CellTiter-Glo ATP, 48 h; series mostly up to 45.8 µM; further: nearly all actives have a fitted effect of over 35% in size
# Outline: as §1
# [17] = Quantitative High-Throughput drug screen in 47 multiple myeloma cell lines against the NCATS MIPE library collection: U266_ATCC cell viability assay (AID 1919864); settings: U266 myeloma viability, CellTiter-Glo ATP luminescence, 48 h; series mostly up to 45.8 µM; further: nearly all actives have a fitted effect of over 35% in size
# Outline: as §1
# [18] = Quantitative High-Throughput drug screen in 47 multiple myeloma cell lines against the NCATS MIPE library collection: MMM1_PLB cell viability assay (AID 1918976); settings: MMM1 myeloma cells viability, CellTiter-Glo, 48 h; series mostly up to 45.8 µM; further: nearly all actives have a fitted effect of over 35% in size
# Outline: as §1
# [19] = Quantitative High-Throughput drug screen in 47 multiple myeloma cell lines against the NCATS MIPE library collection: OCIMY7_PLB cell viability assay (AID 1918987); settings: OCI-MY7 myeloma viability, CellTiter-Glo ATP, 48 h; viability (% of DMSO): at 45.8 µM (top of the series); further: nearly all actives have a fitted effect of over 65% in size
# Outline: as §1
# Potency means the concentration at half of the fitted maximal effect.
Compound,Potency [1],Potency [2],Potency [3],Potency [4],Potency [5],Potency [6],Potency [7],Potency [8],Potency [9],Potency [10],viability [11] [%],Potency [12],Potency [13],Potency [14],Potency [15],Potency [16],Potency [11],Potency [17],Potency [18],Potency [19]
COc1ccc(-c2nc(N3CCOCC3)c3sc(CN(C)c4ncc(C(=O)NO)cn4)cc3n2)cn1,0.0264 µM (active),inactive,0.0059 µM (active),inactive,inactive,0.001 µM (active),inactive,inactive,,,,,,,,,,,,
Cn1cc(C=C2C(=O)Nc3cccnc32)c2ccccc21,inactive,inactive,inactive,,,,18.7 µM (active),,inactive,inactive,130,inactive,,,,,,,,
CC#CCn1c(N2CCC[C@@H](N)C2)nc2c1c(=O)n(Cc1nc(C)c3ccccc3n1)c(=O)n2C,inactive,inactive,inactive,20.9 µM (active),inactive,,,,inactive,,,,4.18 µM (active),26.4 µM (active),inactive,,,,,
NS(=O)(=O)c1ccc(NC2=CC(=O)c3ccccc3C2=O)cc1,3.72 µM (active),inactive,inactive,,,1.66 µM (active),6.62 µM (active),,2.35 µM (active),inactive,,,,4.69 µM (active),,26.4 µM (active),4.69 µM (active),,,
O=C(CCc1ccc(O)cc1)c1c(O)cc(O)cc1O[C@@H]1O[C@H](CO)[C@H](O)[C@H](O)[C@H]1O,inactive,,inactive,,inactive,inactive,,,inactive,,101,inactive,,inactive,,inactive,,inactive,,
CC(C)(C)OC(=O)N[C@H]1CCCCCC=C[C@@H]2C[C@@]2(C(=O)NS(=O)(=O)C2CC2)NC(=O)[C@@H]2C[C@@H](OC(=O)N3Cc4cccc(F)c4C3)CN2C1=O,inactive,inactive,inactive,inactive,inactive,inactive,inactive,inactive,,inactive,123,,inactive,,inactive,inactive,,inactive,,
C[N+]1(C)[C@@H]2CC(OC(=O)[C@H](CO)c3ccccc3)C[C@H]1[C@H]1O[C@@H]12 (some centres not stated),inactive,inactive,inactive,,inactive,inactive,inactive,,inactive,inactive,,,inactive,,23.5 µM (active),,,,,
COC[C@@H](c1ccc(C(F)(F)F)cc1)N1CCN(C2(C)CCN(C(=O)c3c(C)ncnc3C)CC2)C[C@H]1C,inactive,inactive,inactive,2.35 µM (active),inactive,,inactive,23.5 µM (active),inactive,,118,,,,16.6 µM (active),,,6.62 µM (active),,
O=C(NCc1ccccc1)c1csc(Nc2ccncn2)n1,,18.7 µM (active),20.9 µM (active),16.6 µM (active),14.8 µM (active),10.5 µM (active),13.2 µM (active),16.6 µM (active),18.7 µM (active),16.6 µM (active),,16.6 µM (active),23.5 µM (active),,18.7 µM (active),,18.7 µM (active),18.7 µM (active),14.8 µM (active),
COc1cc2c(cc1OC)CN(CCc1ccc(NC(=O)c3cc(OC)c(OC)cc3NC(=O)c3cnc4ccccc4c3)cc1)CC2,,inactive,inactive,2.64 µM (active),,inactive,14.8 µM (active),,inactive,,118,20.9 µM (active),inactive,,18.7 µM (active),8.33 µM (active),,5.26 µM (active),2.35 µM (active),6.62 µM (active)
COCCOC(=O)C1=C(C)NC2=C(C(=O)CC(c3ccccc3OC)C2)C1c1cccc(O)c1 (configuration not stated),8.33 µM (active),,inactive,16.6 µM (active),,0.001 µM (active),6.62 µM (active),,,5.9 µM (active),,4.18 µM (active),,8.33 µM (active),2.64 µM (active),,10.5 µM (active),13.2 µM (active),,2.64 µM (active)
CNC(=O)c1ccccc1Sc1ccc2c(C=Cc3ccccn3)n[nH]c2c1,,,inactive,16.6 µM (active),,,18.7 µM (active),14.8 µM (active),23.5 µM (active),5.26 µM (active),,,,0.935 µM (active),,20.9 µM (active),13.2 µM (active),,20.9 µM (active),2.64 µM (active)

# Reference: PubChem BioAssay (NCATS)
